Most compounds without a hit are left out; they make up all but 8.7% or so of the library.
Sfp PPTase inh – inhibitors of Bacillus subtilis Sfp phosphopantetheinyl transferase | Q9F4F7 | Biochemical Sfp PPTase activity, qHTS | Potency, µM, without a hit: largest response in the series, negative = inhibition, usual class: inhibitors | 310,000 compounds, 3.5% hits | AID 1490;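 also: the enzyme is Sfp with the accession as filed and its product quenches rhodamine fluorescence; 0% = enzyme reaction without inhibitor and -100% = no enzyme wells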
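Reaction rates are the 30-min fluorescence difference (ex 525, em 598 nm) in wells containing 15 nM Sfp, 5 uM rhodamine-CoA and 12.5 uM BHQ-2-YbbR at pH 7.6 with 10 mM MgCl2.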
JMJD2A Tudor inh – blocks the human JMJD2A Tudor domain | AID 504339 | 390,000 compounds, 4.4% hits | O75164 | Potency, µM (top dose mostly 114 µM), inactives show at the top dose activity change, negative = inhibition, usual class: inhibitors | AlphaScreen JMJD2A-Tudor / H3K4me3 peptide binding; also: % is scaled to controls: 0 for no effect and ±100 for the full control effect; nearly all actives have a fitted effect of over 50% in size
HP1b binding inh – HP1-beta chromodomain-methylated histone interaction inhibition; P83916; AlphaScreen HP1-beta / biotin-H3K9me3 peptide binding; AID 540317; Potency, µM (series often up to 114 µM), inactives show top-dose activity change, negative = inhibition, actives largely listed as inhibitors; 390,000 compounds, 0.56% hits; also: nearly all actives have a fitted effect of over 70% in size
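AlphaScreen: HP1-beta (50 nM) preformed 30 min with biotin-H3(1-18)K9me3 peptide (50 nM) in PBS pH 7.4, 0.01% Tween-20. Compound added for 30 min at RT, then streptavidin donor/nickel chelate acceptor beads (10 ug/mL) for 30 min.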
G9a block – blocks human histone lysine methyltransferase G9a; Q96KQ7; G9a H3K9 monomethylation, AlphaScreen, 2 h; Potency, µM (highest dose often 102 µM), for inactives: top-dose activity, negative = inhibition, hits mostly inhibitors; 350,000 compounds, 8.8% hits; AID 504332; also: % is scaled to controls: 0 for no effect and ±100 for the full control effect; nearly all actives have a fitted effect of over 75% in size
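AlphaScreen read-out: biotin-H3K9 peptide (500 nM) methylation by 20 nM enzyme with 20 uM SAM, 2 h at room temperature after 15 min compound preincubation; anti-monomethyl H3K9 antibody plus donor/acceptor beads, 10 min dark.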
BAZ2B inh – inhibitors of human BAZ2B bromodomain; Potency, µM (series often up to 114 µM), inactives show top-dose activity change, negative = inhibition, actives largely listed as inhibitors; Q9UIF8; AID 504333; AlphaScreen BAZ2B-H3K14Ac peptide displacement; 360,000 compounds, 4.4% hits; also: % is scaled to controls: 0 for no effect and ±100 for the full control effect; nearly all actives have a fitted effect of over 60% in size
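AlphaScreen displacement: compounds (up to 110uM) incubated 30 min at room temperature with a preformed 50 nM BAZ2B/50 nM biotinylated H3K14Ac peptide complex in PBS pH 7.4 with Tween-20. Donor and acceptor beads at 10 ug/mL final added, 20 min light-protected before reading.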
ALOX12 inh – inhibitors of human 12S-lipoxygenase ALOX12 | Potency, µM (titrated, usually from 108 µM), inactives show at the top dose activity change, negative = inhibition, most hits filed as inhibitors | 580,000 compounds, 1.1% hits | purified 12hLO, xylenol orange hydroperoxide absorbance; also: % is scaled to controls: 0 for no effect and ±100 for the full control effect
Target sequence (P18054 whole entry, looked up): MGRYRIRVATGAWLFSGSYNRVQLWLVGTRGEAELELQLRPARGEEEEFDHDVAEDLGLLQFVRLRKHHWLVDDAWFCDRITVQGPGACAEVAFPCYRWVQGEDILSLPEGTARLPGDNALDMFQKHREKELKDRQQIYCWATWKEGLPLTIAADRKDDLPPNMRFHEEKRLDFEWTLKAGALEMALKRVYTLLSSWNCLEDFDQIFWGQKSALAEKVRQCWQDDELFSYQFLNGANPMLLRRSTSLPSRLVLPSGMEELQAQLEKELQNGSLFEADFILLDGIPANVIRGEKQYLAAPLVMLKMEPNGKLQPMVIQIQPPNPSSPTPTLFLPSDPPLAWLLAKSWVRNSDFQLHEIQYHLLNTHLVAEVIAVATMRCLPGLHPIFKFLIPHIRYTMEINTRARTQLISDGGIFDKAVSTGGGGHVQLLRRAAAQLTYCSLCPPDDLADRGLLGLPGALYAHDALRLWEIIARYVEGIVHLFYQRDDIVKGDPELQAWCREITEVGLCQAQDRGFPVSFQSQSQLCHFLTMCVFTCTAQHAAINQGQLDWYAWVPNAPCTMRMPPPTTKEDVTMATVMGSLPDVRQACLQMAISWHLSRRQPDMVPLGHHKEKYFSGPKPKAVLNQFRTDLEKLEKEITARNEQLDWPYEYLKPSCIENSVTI
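Purified human 12hLO (150 nM final) in 25 mM Hepes, 0.01% Triton X-100, pH 7.0 was preincubated 15 min at room temperature with compound. Then 40 uM arachidonic acid was added, 30 min. Hydroperoxide was read by Fe-XO absorbance ratio 573/405 nm.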
Starred values were filed as active, the others as inactive; [ ] = remark or other dose. Calls follow the shape of the dose curve; as a rule, active = well fitted curve in the direction sought with a large enough effect; inconclusive = small, poorly fitted or top-dose-only effect, or another doubt; inactive = no such curve, though single readings can be large; an effect the other way counts as inactive or inconclusive. Potency is read from the fitted curve at half-maximal effect.

How did COc1ccc2oc(C(=O)NCC(c3ccco3)N(C)C)c(C)c2c1 (centres undefined) do in these assays?
JMJD2A Tudor inh: -27%; HP1b binding inh: -9%; G9a block: inconclusive; BAZ2B inh: 50µM*; ALOX12 inh: -12%

Results for CN(CC(=O)Nc1ccccc1Cl)C(=O)c1nn(-c2ccccc2)c2c1CCC2 ?
ALOX12 inh: 8%

How did CN[C@@H](CO)C(=O)NCc1nc(-c2ccc(C)cc2)c(-c2ccccn2)[nH]1 do in these assays?
ALOX12 inh: 65%

Results for COc1ccc(C(C[N+](=O)[O-])c2c(-c3ccccc3)cc3ccccn23)cc1OC (centres undefined) ?
Sfp PPTase inh: -28%; JMJD2A Tudor inh: -21%[57.1 µM]; HP1b binding inh: -5%; G9a block: 10µM*; BAZ2B inh: inconclusive; ALOX12 inh: inconclusive

What do the screens show for `Cc1nc2ccc(Cl)cn2c1C(=O)NC1CCOC2(CCOCC2)C1` (centres undefined)?
ALOX12 inh: 4%

Results for CC1=C(C(=O)Nc2ccccc2)C(c2ccccc2[N+](=O)[O-])NC(=O)N1 (centres undefined) ?
Sfp PPTase inh: 20µM*; JMJD2A Tudor inh: -14%; HP1b binding inh: 17%; G9a block: inconclusive; BAZ2B inh: -36%; ALOX12 inh: -10%

What do the screens show for `COc1cccc(CN2CCNC(=O)C2CC(=O)N(C)C2CCCCC2)c1` (centres undefined)?
Sfp PPTase inh: 11%; JMJD2A Tudor inh: -14%; HP1b binding inh: 32%; G9a block: 50µM*; BAZ2B inh: -20%; ALOX12 inh: 24%

How did CN(C(=O)c1cc2nc(-c3ccco3)cc(C(F)(F)F)n2n1)C1CCCCC1 do in these assays?
Sfp PPTase inh: 50µM*; JMJD2A Tudor inh: 6%; HP1b binding inh: 16%; G9a block: 56µM*; BAZ2B inh: 13%; ALOX12 inh: 23%

How did N#C/C(=N\Nc1ccc(Cl)cc1)C(=O)c1ccccc1 do in these assays?
Sfp PPTase inh: 6%; JMJD2A Tudor inh: 45µM*; HP1b binding inh: inconclusive; G9a block: inconclusive; BAZ2B inh: 50µM*; ALOX12 inh: inconclusive

What do the screens show for `COc1ccc2c(c1)c1nc3ccccc3nc1n2Cc1ccc(OC(C)C)c(OC)c1`?
Sfp PPTase inh: 14µM*; JMJD2A Tudor inh: 1%; HP1b binding inh: 78%; G9a block: 5%; BAZ2B inh: 31%; ALOX12 inh: 12%

How did COc1cccc(-n2c(CN3CCN(c4ccccc4)CC3)nc3ccc([N+](=O)[O-])cc3c2=O)c1 do in these assays?
Sfp PPTase inh: 28µM*; JMJD2A Tudor inh: inconclusive; HP1b binding inh: -8%; G9a block: 20µM*; BAZ2B inh: inconclusive; ALOX12 inh: -17%

Results for CCc1cccc(CC)c1NC(=O)Cn1nc(C(=O)O)c2ccccc2c1=O ?
ALOX12 inh: -17%

What do the screens show for `O=C(O)CCCNC(=O)CC1S/C(=N/N=C/c2ccccc2O)NC1=O` (centres undefined)?
Sfp PPTase inh: 23%; JMJD2A Tudor inh: -23%; HP1b binding inh: 31%; G9a block: 0%; BAZ2B inh: 50µM*; ALOX12 inh: 0%

Results for CN1CCN(C(=S)C(=O)Nc2ccccc2)CC1 ?
Sfp PPTase inh: 50µM*; JMJD2A Tudor inh: -14%; HP1b binding inh: 23%; G9a block: 36%[12.7 µM]; BAZ2B inh: 5%; ALOX12 inh: 0%

What do the screens show for `S=c1[nH]nc(-c2ccccc2Br)n1Cc1ccccc1`?
Sfp PPTase inh: -8%; JMJD2A Tudor inh: -74%; HP1b binding inh: -11%; BAZ2B inh: -3%; ALOX12 inh: inconclusive

Results for COc1ccc(NC(=O)C2CC(c3ccc(OC)c(OC)c3)=NO2)cc1OC (centres undefined) ?
Sfp PPTase inh: -15%; JMJD2A Tudor inh: -22%; HP1b binding inh: 11%; G9a block: inconclusive; BAZ2B inh: -26%; ALOX12 inh: 0%

What do the screens show for `N#CCOC(=O)c1cc(-c2cccs2)nc2ccccc12`?
ALOX12 inh: 16%

What do the screens show for `Cc1nc(NS(=O)(=O)c2ccc(Cl)s2)c2c3c(sc2n1)CCCC3`?
Sfp PPTase inh: 23%; JMJD2A Tudor inh: -26%; HP1b binding inh: 18%; G9a block: 50µM*; BAZ2B inh: -29%; ALOX12 inh: inconclusive

How did COc1ccc(O[C@H]2C=C[C@@H](c3ccccc3)O[C@@H]2COC(=O)CCC(C)=NO[C@@H]2O[C@H](COC(C)=O)[C@@H](OC(C)=O)[C@H](OC(C)=O)[C@H]2OC(C)=O)cc1 do in these assays?
Sfp PPTase inh: -2%; G9a block: 50µM*; BAZ2B inh: -13%

Results for CC(C)(C)c1ccc(C(=O)NC(=S)Nc2sc3c(c2C#N)CCC3)cc1 ?
Sfp PPTase inh: inconclusive; JMJD2A Tudor inh: inconclusive; HP1b binding inh: inconclusive; G9a block: inconclusive; BAZ2B inh: -9%; ALOX12 inh: inconclusive

Results for N/C(=N\OS(=O)(=O)c1ccc(Cl)cc1)c1ccccn1 ?
Sfp PPTase inh: -21%; JMJD2A Tudor inh: 25µM*; HP1b binding inh: 56%; G9a block: 2µM*; BAZ2B inh: 25µM*; ALOX12 inh: 1%

Results for CCCCCn1nc(C(=O)NC2(C)CCS(=O)(=O)C2)c2ccccc2c1=O (centres undefined) ?
ALOX12 inh: 17%

How did CC(=O)C1=C(O)C(=O)N(c2ccccn2)C1c1cccc(F)c1 (centres undefined) do in these assays?
Sfp PPTase inh: -14%; JMJD2A Tudor inh: -11%; HP1b binding inh: 29%; G9a block: 45µM*; BAZ2B inh: inconclusive; ALOX12 inh: inconclusive

Results for COCC(=O)N[C@H]1C[C@@H](CO)N(Cc2ccc(C)s2)C1 ?
ALOX12 inh: 35%

Results for CN(CC(=O)Nc1nccs1)S(=O)(=O)c1ccc(Br)cc1 ?
ALOX12 inh: -5%

How did O=C(CBr)c1ccc([N+](=O)[O-])c(CS(=O)(=O)c2ccc(Cl)cc2)c1 do in these assays?
Sfp PPTase inh: 56µM*; JMJD2A Tudor inh: inconclusive; HP1b binding inh: 18%; G9a block: 7.1µM*; BAZ2B inh: -38%; ALOX12 inh: inconclusive

What do the screens show for `CNC(=O)c1ccc(OC)c(-c2cc(N)nc3[nH]ccc23)c1`?
ALOX12 inh: 59%

How did Brc1ccccc1C1=Nn2c(nnc2-c2ccccc2)SC1 do in these assays?
Sfp PPTase inh: 79µM*; JMJD2A Tudor inh: -24%; HP1b binding inh: -26%; G9a block: 32µM*; BAZ2B inh: -5%; ALOX12 inh: -13%

Results for S=c1[nH]ncn1-c1ccccn1 ?
Sfp PPTase inh: 22µM*; JMJD2A Tudor inh: 20µM*; HP1b binding inh: inconclusive; G9a block: inconclusive; BAZ2B inh: inconclusive; ALOX12 inh: inconclusive
